# The full list was thinned out, with hits kept by preference. The true hit rate is not given.
# Tested on: T1, Caupolican (Caup) homeodomain DNA-binding domain
# T1 sequence: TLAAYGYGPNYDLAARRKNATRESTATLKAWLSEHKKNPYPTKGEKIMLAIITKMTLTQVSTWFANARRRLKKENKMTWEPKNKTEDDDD
# Assay: PBM E-score (8-mer, recovered from the published 9-mer minima) (E-score (dimensionless, -0.5 to 0.5)); Drosophila protein; higher = stronger relative binding preference, active = 0.31 or more
# Description: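 Protein binding microarray (PBM): in vitro transcribed/translated Caupolican (Caup) homeodomain DNA-binding domain (residues 214-303) applied at 100 nM to a universal 8-mer PBM array (Agilent AMADID 015681). The 8-mer enrichment score (E-score, range -0.5 to 0.5) was computed, and each 9-mer score is the minimum E-score of its two constituent 8-mers. The E-score is the same for a 9-mer and its reverse complement; 0.31 is the stated binding threshold.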
row,Sequence,PBM E-score
1,TACTTTAA,0.115 (inactive)
2,AACACAAC,≥ 0.339 (active)
3,GGTATGTA,0.277 (inactive)
4,CTAGGGCC,-0.235 (inactive)
5,ACAAGTGG,0.205 (inactive)
6,GGGTACTA,0.152 (inactive)
7,ACATGAGT,0.305 (inactive)
8,GCAACACA,0.144 (inactive)
9,ACTGACAG,0.0804 (inactive)
10,AGATGTTA,0.286 (inactive)
11,AAAACACG,0.303 (inactive)
12,AGTGACAA,0.255 (inactive)
13,ATCACAAC,0.212 (inactive)
14,GTGTCACA,0.29 (inactive)
15,AGTACGGA,-0.0156 (inactive)
16,ATCATGTA,≥ 0.435 (active)
17,GTGTACAC,0.389 (active)
18,AAACACGG,0.257 (inactive)
19,ATGTCACA,0.39 (active)
20,GCCTGTAA,0.09 (inactive)
21,ATTGTGTA,0.283 (inactive)
22,ACACCACC,0.0972 (inactive)
23,AACATGAA,0.387 (active)
24,TCATGCAA,0.146 (inactive)
25,TGATTGCA,0.139 (inactive)
26,ACAACCAG,0.249 (inactive)

row,Sequence,PBM E-score
1,AGACTGTG,0.0481 (inactive)
2,ACATGTAT,0.469 (active)
3,TGTCAACA,≥ 0.324 (active)
4,ACATGTCT,0.417 (active)
5,ATTACATA,≥ 0.385 (active)
6,TATTACAA,0.341 (active)
7,CCCGTTAC,0.0202 (inactive)
8,CCAACACG,0.237 (inactive)
9,GCAAGAAC,0.00872 (inactive)
10,ACGTTTGG,0.0157 (inactive)
11,CACTTGGA,0.0572 (inactive)
12,ACTGTGAT,0.066 (inactive)
13,ACGCAATG,0.0404 (inactive)
14,AGGTACAA,0.345 (active)
15,ACACATAT,0.323 (active)
16,CGCCTAAA,-0.117 (inactive)
17,AGACGTGG,-0.0599 (inactive)
18,CGGTGTTC,0.157 (inactive)
19,GTCATGCA,0.111 (inactive)
20,AAATTGGG,-0.0398 (inactive)
21,CCCCAAAC,-0.0197 (inactive)
22,CACTGCTA,0.075 (inactive)
23,AACGACAA,0.241 (inactive)
24,AGCTTGTC,0.261 (inactive)
25,AGTATCTG,0.00127 (inactive)
26,AAAATGTC,0.217 (inactive)

row,Sequence,PBM E-score
1,GGTTGTAA,0.333 (active)
2,TCAACGAA,0.0771 (inactive)
3,CTTATTAC,0.0885 (inactive)
4,ACGCTGTG,0.0319 (inactive)
5,GTTGTATA,0.347 (active)
6,ACATGACA,≥ 0.43 (active)
7,GTACATAA,0.361 (active)
8,TAGCTCGA,-0.0721 (inactive)
9,CGACATTA,0.202 (inactive)
10,ACATCAAA,0.26 (inactive)
11,CACTTACA,0.243 (inactive)
12,ATAGGGGA,-0.137 (inactive)
13,ACCACCAC,0.0458 (inactive)
14,GATGTCGC,0.201 (inactive)
15,AAAACATA,0.284 (inactive)
16,GTAACAAC,0.341 (active)
17,GAACACAA,0.317 (active)
18,CGGTACAA,0.234 (inactive)
19,ATTTGTAA,0.277 (inactive)
20,ATAAGTAT,0.0762 (inactive)
21,CCTATGAA,-0.0468 (inactive)
22,ACTGTTAA,0.0659 (inactive)
23,AACATTTA,0.275 (inactive)
24,CCTCTGGA,-0.169 (inactive)
25,CGTCATAA,0.081 (inactive)
26,ACCGCACA,-0.00685 (inactive)

row,Sequence,PBM E-score
1,CTGTATCC,0.2 (inactive)
2,TTATACAA,0.28 (inactive)
3,AAAGGTGC,-0.0982 (inactive)
4,ATGACACA,0.259 (inactive)
5,CCAGGTCG,-0.0728 (inactive)
6,CATCTAGG,-0.0637 (inactive)
7,TAACAGCA,0.145 (inactive)
8,AGGTATAA,0.0486 (inactive)
9,ATTCATGC,0.0406 (inactive)
10,ACACATAG,0.174 (inactive)
11,AACAACAA,0.394 (active)
12,GACAAACC,0.0748 (inactive)
13,ACCGACTA,0.0195 (inactive)
14,CTGTAAAC,0.18 (inactive)
15,AGCGACAC,0.188 (inactive)
16,CTTGTAGC,0.271 (inactive)
17,TAGCGGGA,-0.169 (inactive)
18,ATCTGTAA,0.15 (inactive)
19,CCCATGTA,0.326 (active)
20,CTGTGTAC,0.272 (inactive)
21,CCTTGTAG,0.322 (active)
22,AGCACGTG,0.082 (inactive)
23,GTGTACAA,0.396 (active)
24,AGACATAG,0.164 (inactive)
25,ATCGTACC,-0.0488 (inactive)
26,AAGTGGAC,-0.00011 (inactive)

row,Sequence,PBM E-score
1,AGTAAGTG,0.00023 (inactive)
2,TTGTAAAA,0.275 (inactive)
3,GTGGTTGA,0.0698 (inactive)
4,GCGCCGAC,-0.199 (inactive)
5,AAGCTCCT,-0.0876 (inactive)
6,GAACATTA,0.219 (inactive)
7,GACATGAC,0.394 (active)
8,AACGGGCC,-0.162 (inactive)
9,CCCAGGCA,-0.162 (inactive)
10,CCAGCGGG,-0.276 (inactive)
11,AGCTATAG,-0.0145 (inactive)
12,AATGTAAA,0.323 (active)
13,GTGTTAGA,0.224 (inactive)
14,TAACATAA,0.327 (active)
15,CGAACAAA,0.157 (inactive)
16,TATATATA,0.216 (inactive)
17,GACAAAGA,0.13 (inactive)
18,ATATACAG,0.186 (inactive)
19,CGTAGTAA,0.145 (inactive)
20,AGGAGTAT,0.00187 (inactive)
21,AATACAAG,0.346 (active)
22,AAGACATT,0.0764 (inactive)
23,ATGTCATG,0.353 (active)
24,AAAACATG,0.419 (active)
25,AGGACCTG,-0.102 (inactive)
26,ATAAACAA,0.254 (inactive)

row,Sequence,PBM E-score
1,AAAAGCAT,0.1 (inactive)
2,CAGGGCTA,-0.125 (inactive)
3,AAGCGGAT,-0.113 (inactive)
4,AACATAAC,0.318 (active)
5,ATGCCTCA,-0.045 (inactive)
6,GATAGATC,0.0307 (inactive)
7,ACTTACAT,0.339 (active)
8,GACTTACA,0.246 (inactive)
9,ATGTTACA,0.406 (active)
10,CGACGGAC,0.00364 (inactive)
11,CTGATTTA,0.138 (inactive)
12,AGTCTAAG,0.0473 (inactive)
13,ACATATAC,0.291 (inactive)
14,ATAACCGC,0.0257 (inactive)
15,ATGTTCGA,0.34 (active)
16,CACGCACA,0.0915 (inactive)
17,AAGGTCAA,0.00315 (inactive)
18,CGCTAATC,-0.0282 (inactive)
19,CACACGAC,0.0592 (inactive)
20,AACATGAG,0.351 (active)
21,GTTGTCTA,0.321 (active)
22,AGACATGG,0.329 (active)
23,ATGTAGGC,0.12 (inactive)
24,CAGGGGTA,-0.133 (inactive)
25,TGTGTTAA,0.32 (active)
26,ACTACACT,0.242 (inactive)

row,Sequence,PBM E-score
1,AGGAACAG,0.0859 (inactive)
2,AAGGCTCA,-0.107 (inactive)
3,GGTGTATA,0.133 (inactive)
4,ACATGCAT,0.376 (active)
5,CCAGACAC,0.05 (inactive)
6,CCGTAACG,-0.1 (inactive)
7,ACGTGTAA,≥ 0.394 (active)
8,TTACTCAA,0.0597 (inactive)
9,ACCCCATC,-0.158 (inactive)
10,AAAACATC,0.305 (inactive)
11,CAGAGCGG,-0.155 (inactive)
12,GATGTTTA,0.247 (inactive)
13,CATGTTGA,0.38 (active)
14,AATGTCGC,0.191 (inactive)
15,CTGTAAAG,0.0792 (inactive)
16,ACAACAGG,0.192 (inactive)
17,CATATCGG,0.0413 (inactive)
18,CTGACAAC,0.281 (inactive)
19,ACCCGTAT,0.0244 (inactive)
20,AATCGTGT,0.324 (active)
21,CCTCCAAC,-0.102 (inactive)
22,TGAGGCAA,-0.0847 (inactive)
23,ATTTTCCC,-0.00887 (inactive)
24,AAGACTAT,0.0648 (inactive)
25,ATAGCTTG,0.0692 (inactive)
26,AGACACAT,0.213 (inactive)

row,Sequence,PBM E-score
1,TCATGACA,0.313 (active)
2,CTGTTTGA,0.188 (inactive)
3,CAACGCAA,0.0313 (inactive)
4,GGATAACA,0.238 (inactive)
5,ACACAGCT,0.109 (inactive)
6,CTATCAGA,-0.0505 (inactive)
7,ATGACAGG,0.117 (inactive)
8,CTTCCGGA,-0.173 (inactive)
9,AACGACAG,0.164 (inactive)
10,TCATTTAA,0.167 (inactive)
11,ATGTGTAC,0.348 (active)
12,GGCTAGGA,-0.114 (inactive)
13,CTGTTAAC,0.117 (inactive)
14,GGCAGCTA,-0.136 (inactive)
15,AACCATGC,0.0352 (inactive)
16,AAGCATGG,0.00906 (inactive)
17,CAACAAGA,0.241 (inactive)
18,CCAACAAG,0.196 (inactive)
19,ATGAACAA,0.286 (inactive)
20,GATTGTAA,0.205 (inactive)
21,ACGTTCGG,-0.177 (inactive)
22,CGATGTAC,0.374 (active)
23,GATGTTAA,0.28 (inactive)
24,ATTATCGC,0.0263 (inactive)
25,CCGTGTCA,0.278 (inactive)
26,ACGTCACG,0.0623 (inactive)

row,Sequence,PBM E-score
1,AGCTAGTA,0.108 (inactive)
2,GTGTTAAC,0.259 (inactive)
3,GCGTGTCA,0.284 (inactive)
4,GATGTATA,0.295 (inactive)
5,CAGTTAAG,0.0884 (inactive)
6,CTTTAGTC,-0.0734 (inactive)
7,AACATGGA,0.325 (active)
8,ATATGACC,0.021 (inactive)
9,CACCAGGC,-0.132 (inactive)
10,CACATTAC,0.141 (inactive)
11,CACTGAAG,-0.0338 (inactive)
12,CTGAAACC,-0.0654 (inactive)
13,CATCTGCG,-0.00421 (inactive)
14,CCCTGTAA,0.161 (inactive)
15,GCGATCGA,0.0192 (inactive)
16,CTGTACAG,0.164 (inactive)
17,CACTACAC,0.206 (inactive)
18,CGTACAGC,0.00506 (inactive)
19,GTAGATAA,0.14 (inactive)
20,CAACAATG,0.323 (active)

# — the supplement of paper PMC3724861
